Source: PubChem BioAssay AID2284326 (EPA ToxCast)
Records with an inconclusive call do not appear. Activity calls are given as the source filed them. How the source made its calls: active means hit-call score of the fitted dose curve at least 0.9, where 1 is the maximum; inconclusive means response in the unintended direction; inactive means score below 0.9.

test system: TPO (gene 7173); assay: CCTE_GLTED_hTPO: CCTE's human Thyroperoxidase (hTPO) Inhibition Assay, Great Lakes Toxicology and Ecology Division (GLTED) Lab
Method: CCTE_GLTED_hTPO is a cell-free, single-readout assay designed to test the inhibitory activity of chemicals toward human thyroperoxidase (TPO) protein. Uninhibited enzyme converts Amplex UltraRed to a fluorescent product. Measurements were taken 0.5 hour after chemical dosing in a 96-well plate. CCTE_GLTED_hTPO is the assay component measured from the CCTE_GLTED_hTPO assay. It is designed to make measurements of enzyme activity, a form of enzyme reporter, as detected with […] by Fluorescence technology.Data from the assay component CCTE_GLTED_hTPO was analyzed at the assay endpoint CCTE_GLTED_hTPO in the positive analysis fitting direction relative to DMSO as the negative control and baseline of activity. Using a type of enzyme reporter (the Amplex UltraRed assay), loss-of-signal activity can be used to understand decreased peroxidase activity in the presence of excess […]. To generalize the intended target to other relatable targets, this assay endpoint is annotated to the 'oxidoreductase' intended target family, where the subfamily is 'peroxidase'.
[…]

Question: For `O=C(O)C(F)(OC(F)(F)C(F)(F)C(F)(F)F)C(F)(F)F` (stereo not drawn), which AC50 is on record?
Answer: 40.2 µM (active)

Question: `O=S(=O)(O)C(F)(F)C(F)(F)C(F)(F)C(F)(F)C(F)(F)C(F)(F)C(F)(F)C(F)(F)F` was tested. Which AC50 did it give?
Answer: 285 µM (active)

Question: For `O=C(O)C(F)(F)C(F)(F)C(F)(F)C(F)(F)C(F)(F)C(F)(F)C(F)(F)C(F)(F)F`, which outcome is on record?
Answer: inactive
